bovine MsrA act: activates bovine MsrA enzyme | purified bovine MsrA, absorbance read-out | activation, % at 10.6 µM | hit rate 0.3% among 360,000 | AID 602163; in the data active = activation above about 7.5%
SMARCA2 act: increases SMARCA2 function in MMTV reporter cells; MG213 cells, MMTV-luciferase reporter, dexamethasone, overnight; activation, % at 9.1 µM; hit rate 1% among 370,000; AID 652017; in the data active = activation above about 7.8%
MsrA inh: inhibits bovine methionine sulfoxide reductase A. purified bovine MsrA, absorbance read-out. AID 651718. hit rate 0.75% among 360,000. inhibition, % at 15.5 µM; in the data active = inhibition above about 4.5%
KLK7 zymogen act: activators of human kallikrein-7 zymogen. activation, % at 7 µM. purified proKLK7, EDANS-DABCYL substrate fluorescence; 100% is mature enzyme control, 0% vehicle. P49862. hit rate 0.9% among 370,000. AID 652039;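 active = activation above the mean of all tested compounds plus 3 SD, computed per campaign excluding outliers beyond control limits, cut at about 13% in these data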
Target sequence (P49862 whole entry, looked up): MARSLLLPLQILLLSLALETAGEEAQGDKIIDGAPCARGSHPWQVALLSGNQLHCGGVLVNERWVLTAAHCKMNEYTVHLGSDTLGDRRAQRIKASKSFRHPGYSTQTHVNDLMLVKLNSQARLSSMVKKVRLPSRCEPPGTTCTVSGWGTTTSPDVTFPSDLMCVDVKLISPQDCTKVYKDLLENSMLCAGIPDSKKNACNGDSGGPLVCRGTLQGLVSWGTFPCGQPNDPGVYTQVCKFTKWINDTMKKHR
proKLK7 act conf: proKLK7 activation, confirmation | shares compounds with KLK7 zymogen act | purified proKLK7, EDANS-DABCYL substrate fluorescence; scaled: vehicle 0, mature enzyme 100 | activation, % at 7 µM | hit rate 68% among 3,200 | AID 686949;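 active = activation, as change over the incubation, above the mean of all tested compounds plus 3 SD, cut at about 13% in these data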
EDANS interfere: optically interferes with EDANS-DABCYL signal, flagging KLK7 hits | shares compounds with KLK7 zymogen act | EDANS-DABCYL substrate fluorescence interference, no enzyme, 4 h; solvent 0%, active enzyme control 100% | activation, % at 7 µM | hit rate 80% among 3,200 | AID 686952;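 active = activation above the all-compound mean plus 3 SD, ignoring values outside control-based bounds, cut at about 4.8% in these data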;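 also: value is the 4 h activation minus the activation read at time zero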
K7 EDANS ctr: EDANS fluorescence interference in dose response, no enzyme; shares compounds with KLK7 zymogen act; EDANS-DABCYL peptide fluorescence interference; EC50, µM; hit rate 20% among 250; AID 720493;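 active = compounds that raise the fluorescence signal in this interference counterscreen, with EC50 at or below 10 µM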;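 also: intact quenched peptide substrate alone read at 355 nm excitation and 520 nm emission; signal is fluorescence gain from T0 to T4 after four hours at room temperature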
Hits are given with their value. A selection: hits, their analogues and other compounds. The true share with any hit is near 2.8%.

Cc1ccc(Cc2c(C3CCCCC3)nc3cc(C)c(Br)c(C)n23)cc1 was read as bovine MsrA act inactive, SMARCA2 act inactive, MsrA inh inactive and KLK7 zymogen act inactive.
Screening O=C1c2ccccc2C(=O)N1c1ccccc1 returned bovine MsrA act inactive, SMARCA2 act inactive, MsrA inh inactive and KLK7 zymogen act inactive.
Screening CCNc1ccccc1 returned SMARCA2 act inactive, MsrA inh inactive and KLK7 zymogen act inactive.
For COc1ccc(-c2cc(C(F)F)n3ncc(C(=O)N4CCN(C)CC4)c3n2)cc1 the results were bovine MsrA act inactive, SMARCA2 act inactive, MsrA inh inactive, KLK7 zymogen act 15.3, proKLK7 act conf inactive and EDANS interfere inactive.
Cc1ccc(-c2nc3ccccn3c2Nc2ccccc2)o1 was read as bovine MsrA act inactive, SMARCA2 act inactive, MsrA inh inactive, KLK7 zymogen act 28, proKLK7 act conf 63 and EDANS interfere 68.
Screening O=C(NN=Cc1ccccc1O)C(O)c1ccccc1 (stereo not given) returned bovine MsrA act inactive, SMARCA2 act inactive, MsrA inh inactive and KLK7 zymogen act inactive.
`Cc1ccccc1C(=O)NC1CCCCN(Cc2ccc(Cl)cc2)C1=O` (stereo not given) gave SMARCA2 act inactive and KLK7 zymogen act inactive.
For CCCn1c(N)c(N(CCOC)C(=O)COC(=O)c2ccccc2NCCO)c(=O)[nH]c1=O the results were bovine MsrA act inactive, SMARCA2 act inactive, MsrA inh inactive, KLK7 zymogen act 24, proKLK7 act conf 29 and EDANS interfere 29.
CCCCCCCCN1C(=O)[C@H](CC(=O)N2CCOCC2)C[C@@]2(C(=O)OC)CC(C)(C)CC=C12 was read as SMARCA2 act inactive, MsrA inh inactive and KLK7 zymogen act inactive.
Screening Cc1ccc2nc(-c3ccc(SCC(=O)Nc4nnc(C)s4)nc3)[nH]c2c1 returned bovine MsrA act inactive, SMARCA2 act inactive, MsrA inh inactive, KLK7 zymogen act 14, proKLK7 act conf inactive and EDANS interfere 6.0.
`O=c1[nH]c2ccc(Cl)cc2c(-c2ccccc2)c1N1CCN(CCO)CC1` gave bovine MsrA act inactive, SMARCA2 act inactive, MsrA inh inactive, KLK7 zymogen act 29.4, proKLK7 act conf inactive and EDANS interfere inactive.
`COc1cccc2[nH]c3c(N4CCC(C(N)=O)CC4)ncnc3c12` gave bovine MsrA act inactive, SMARCA2 act inactive, MsrA inh inactive, KLK7 zymogen act 25.3, proKLK7 act conf 46.6 and EDANS interfere 42.9.
`CC(C)Nc1nc(-c2ccccc2CO)c2sccc2n1` gave bovine MsrA act inactive, SMARCA2 act inactive, MsrA inh inactive, KLK7 zymogen act 22, proKLK7 act conf 17, EDANS interfere 11 and K7 EDANS ctr inactive.
O=C(c1ccc2ccccc2c1)C1CCCN(C(=O)c2cccnc2)C1 (stereo not given) was read as bovine MsrA act inactive, SMARCA2 act inactive, MsrA inh inactive and KLK7 zymogen act inactive.
`O=C(c1cc2c(=O)n3ccccc3nc2s1)N1CCOCC1` gave bovine MsrA act inactive, SMARCA2 act inactive, MsrA inh inactive, KLK7 zymogen act 17.3, proKLK7 act conf 68.4 and EDANS interfere 68.3.
`CCN(CC)Cc1c(O)c(Cl)cc2c(C)c(C)c(=O)oc12` gave bovine MsrA act inactive, SMARCA2 act inactive, MsrA inh inactive, KLK7 zymogen act 57.9, proKLK7 act conf 66.0 and EDANS interfere 82.9.
`CCn1cc(C2C(C(=O)Nc3cc(C)ccn3)=C(C)NC3=C2C(=O)CC(C)(C)C3)c(C)n1` (stereo not given) gave bovine MsrA act inactive, SMARCA2 act inactive, MsrA inh inactive, KLK7 zymogen act 20, proKLK7 act conf inactive and EDANS interfere 15.
CCc1nn(CC(=O)NCCN2CCN(C)CC2)c(=O)c2cc3c(OC)cccc3n12 was read as bovine MsrA act inactive, SMARCA2 act inactive, MsrA inh inactive, KLK7 zymogen act 34, proKLK7 act conf 27 and EDANS interfere 34.
OCCCCc1nccc2c1[nH]c1ccccc12 was read as bovine MsrA act inactive, SMARCA2 act inactive, MsrA inh inactive, KLK7 zymogen act 36, proKLK7 act conf 29 and EDANS interfere 37.
Screening O=C1/C(=C/c2cccnc2)SC(=NCc2ccccc2)N1Cc1ccccc1 returned bovine MsrA act inactive, SMARCA2 act inactive, MsrA inh inactive and KLK7 zymogen act inactive.
Screening Cc1cc(=O)oc2c3c(cc(OCC(=O)NCCCn4ccnc4)c12)OC(C)(C)CC3 returned bovine MsrA act inactive, SMARCA2 act inactive, MsrA inh inactive, KLK7 zymogen act 28.9, proKLK7 act conf inactive and EDANS interfere inactive.
`C=CCNc1oc(-c2cccc(Cl)c2)nc1C#N` gave bovine MsrA act inactive, SMARCA2 act inactive, MsrA inh inactive and KLK7 zymogen act inactive.
`Nc1ccn(C(C=O)CC(C=O)CO)c(=O)n1` (stereo not given) gave bovine MsrA act inactive, SMARCA2 act inactive, MsrA inh inactive and KLK7 zymogen act inactive.
Screening COc1ccc(OC)c(/C=C/C(=O)Nc2ccc(OC)nc2)c1 returned bovine MsrA act inactive, SMARCA2 act inactive, MsrA inh inactive and KLK7 zymogen act inactive.
For COc1ccc2ccc3cccc[n+]3c2c1 the results were bovine MsrA act inactive, SMARCA2 act inactive, MsrA inh inactive, KLK7 zymogen act 21, proKLK7 act conf 18 and EDANS interfere 19.
`COc1cc2c(cc1OC)C(C1C(=O)CC(C)(C)CC1=O)N(C(=O)CCl)CC2` (stereo not given) gave bovine MsrA act inactive, SMARCA2 act inactive, MsrA inh inactive, KLK7 zymogen act 124.2, proKLK7 act conf inactive and EDANS interfere 15.2.
Screening O=C(Oc1ccc2c(=O)c(Oc3ccc4ccccc4c3)coc2c1)c1ccco1 returned bovine MsrA act inactive, SMARCA2 act inactive, MsrA inh inactive and KLK7 zymogen act inactive.
C[C@H](CO)N1C[C@H](C)[C@H](CN(C)S(=O)(=O)c2cccc(C#N)c2)OCc2cnnn2CCCC1=O was read as bovine MsrA act inactive, SMARCA2 act inactive, MsrA inh inactive and KLK7 zymogen act inactive.
`COc1cc(CNc2ncnc3c2ncn3[C@H]2CN(Cc3ccc(Cl)cc3)C[C@@H](CO)O2)cc(OC)c1OC` gave bovine MsrA act inactive, SMARCA2 act inactive, MsrA inh inactive and KLK7 zymogen act inactive.
For Fc1ccc(-c2n[nH]c(=S)n2N=Cc2ccc(-c3ccccc3)cc2)cc1 the results were SMARCA2 act inactive and KLK7 zymogen act inactive.
`CCCCN(C)C(=O)c1cn(C(C)c2ccccc2)nn1` (stereo not given) gave SMARCA2 act inactive and KLK7 zymogen act inactive.
For Cc1ccc(-c2nc(C#N)c(NCCN3CCCCC3)o2)cc1 the results were bovine MsrA act inactive, SMARCA2 act inactive, MsrA inh inactive, KLK7 zymogen act 16.7, proKLK7 act conf inactive and EDANS interfere 7.2.
